# Rows were chosen to be rich in hits. Some 0.9% of all compounds tested hit in one or more screens of this group.
# SRC1 TRFRET art: flags TR-FRET format artefacts in PPARgamma SRC-1 recruitment agonist screen; TR-FRET detection artefact counter-screen, emission ratio; hits give high values; TR-FRET ratio at 8 µM; 99,000 tested, 0.34% active; in the data active = TR-FRET ratio above about 2300
# PPARg SRC-1 ag: PPARgamma-driven SRC-1 recruitment agonism; P37231; PPARgamma-SRC-1 coactivator recruitment biochemical assay; activation, % at 8 µM; 200,000 tested, 0.41% active; in the data active = activation above about 19%
# Target sequence (P37231 whole entry, looked up): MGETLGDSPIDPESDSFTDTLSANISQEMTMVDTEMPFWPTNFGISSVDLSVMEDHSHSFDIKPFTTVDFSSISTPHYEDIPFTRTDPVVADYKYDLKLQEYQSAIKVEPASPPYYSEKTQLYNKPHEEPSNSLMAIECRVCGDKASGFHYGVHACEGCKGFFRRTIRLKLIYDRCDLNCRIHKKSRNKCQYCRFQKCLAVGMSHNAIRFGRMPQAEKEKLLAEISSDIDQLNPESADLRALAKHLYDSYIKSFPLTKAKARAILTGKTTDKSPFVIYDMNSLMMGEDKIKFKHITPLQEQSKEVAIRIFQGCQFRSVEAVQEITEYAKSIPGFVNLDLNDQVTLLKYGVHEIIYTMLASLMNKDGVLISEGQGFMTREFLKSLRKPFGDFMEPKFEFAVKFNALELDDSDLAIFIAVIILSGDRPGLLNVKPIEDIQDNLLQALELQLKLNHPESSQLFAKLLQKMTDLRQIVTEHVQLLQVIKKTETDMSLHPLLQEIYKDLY
# TR-FRET SRC-2 ct: flags TR-FRET format artefacts in PPARgamma SRC-2 recruitment agonist screen; TR-FRET artefact counter-screen; hits give high values; TR-FRET ratio at 8 µM; 200,000 tested, 0.4% active
# SRC3 TRFRET art: TR-FRET artefact, counter-screen to PPARgamma/SRC-3 agonist assay | 99,000 tested, 0.39% active | TR-FRET ratio at 8 µM | PPARgamma/SRC-3 format; hits give high values | AID 1048
# PPARg SRC3 recr: PPARgamma-driven SRC-3 recruitment agonism; AID 731; P37231; biochemical PPARgamma/SRC-3 coactivator recruitment assay; 200,000 tested, 0.26% active; activation, % at 8 µM; in the data active = activation above about 23%
# PPARg SRC2 recr: promotes SRC-2 coactivator recruitment by human PPARgamma. P37231. PPARgamma LBD-SRC-2 recruitment, biochemical. activation, % at 8 µM. 200,000 tested, 0.34% active. AID 1032; in the data active = activation above about 22%
# A number is an active result; . = inactive; / = no result given. Cut-off read from the data, not from the text of the source, unless noted: active = TR-FRET ratio above about 2000; inactive = the rest.
SMILES,SRC1 TRFRET art,PPARg SRC-1 ag,TR-FRET SRC-2 ct,SRC3 TRFRET art,PPARg SRC3 recr,PPARg SRC2 recr
COc1ccccc1OC(=O)CCN1c2ccccc2Sc2ccccc21,.,.,.,2481,.,.
Cc1ccc(/C=C2\SC(N)=NC2=O)s1,.,.,.,.,.,24
CC(NC(=O)COc1ccccc1)C(c1ccccc1)N1CCN(C)CC1 (stereo not drawn),2331,.,.,.,.,.
CCc1ccc2nc3c(c(C(=O)O)c2c1)CCC3,/,.,.,/,.,.
NC(=O)c1cccc2c(=O)oc3ccccc3c12,/,.,.,/,.,.
Cc1cc(C)nc(N2CCCC(C(=O)NCc3ccccc3F)C2)n1 (stereo not drawn),.,.,.,.,.,.
O=c1c2cnn(-c3ccccc3)c2nc(-c2cccs2)n1-c1ccc(Cl)cc1,/,.,.,/,.,.
CCNC(=O)c1ccc(C23CC4CC(CC(C4)C2)C3)o1,.,.,.,.,.,.
CCSc1oc(-c2ccccc2)nc1S(=O)(=O)c1ccccc1,/,.,.,/,.,.
COC(=O)c1sccc1NC(=O)c1ccc(Br)s1,/,43,.,/,.,.
COc1cccc(CSc2nc3cc4c(cc3cc2C)OCCO4)c1,.,.,.,2784,.,.
O=C(Nc1cccc(S(=O)(=O)NC2=NCCCCC2)c1)c1cc(-c2ccc(Cl)cc2)nc2ccccc12,.,.,.,2132,.,.
O=C(N/N=C/c1ccsc1)c1ccc2ccccc2n1,.,.,.,.,.,.
COc1ccc(C2CC(c3ccccc3)=NN2C(=O)COC(=O)c2cc(S(=O)(=O)N3CCOCC3)ccc2Cl)cc1 (stereo not drawn),.,.,2080,.,.,.
CCOC(=O)Nc1c(C(=O)OC)[nH]c2cc(OC)ccc12,/,.,.,/,.,.
O=C(CSc1ncnc2ccccc12)Nc1cc(S(=O)(=O)N2CCCCC2)ccc1Cl,.,.,2930,2968,.,.
S=C(c1cn(CCOc2ccccc2)c2ccccc12)N1CCCC1,/,.,.,/,.,.
COc1ccc(/C(N)=N/OC(=O)CN(C)S(=O)(=O)c2ccc(C)cc2)cc1,.,22.1,.,.,.,.
CCOC(=O)c1cnc2c(C(F)(F)F)cccc2c1N1CCOCC1,/,.,.,/,.,.
CCN(CC)CCN(Cc1cc2cc3c(cc2[nH]c1=O)OCCO3)C(=O)NC1CCCCC1,/,19,.,/,.,.
Cc1ccc(/C=C(\C#N)C(=O)N2CCCC2)c(C)c1,.,.,.,.,.,.
Cc1ccc(NC(=O)CSc2ncnc3ccccc23)cc1S(=O)(=O)N1CCCCCC1,.,.,.,2506,.,.
O=C(Cc1sc(-c2ccccc2)nc1-c1ccccc1)Nc1ccc(Cl)cc1,/,.,.,/,.,.
OCC#CCSc1nnc(-c2ccc(Br)cc2)o1,/,.,.,/,.,.
Cc1ccc2nc(N3C(=O)C(O)=C(C(=O)c4ccco4)C3c3cccs3)sc2c1 (stereo not drawn),/,38,2260,/,64,47
SMILES,SRC1 TRFRET art,PPARg SRC-1 ag,TR-FRET SRC-2 ct,SRC3 TRFRET art,PPARg SRC3 recr,PPARg SRC2 recr
Cc1cccc(Nc2ccc(C(=O)N3CCOCC3)cn2)c1,.,.,1985,.,.,.
O=C(c1ccccc1)c1nn(-c2ccccc2)c2nnc(Cc3ccccc3)c(=O)n12,/,.,2100,/,.,.
CC1CN(CC(=O)Nc2cc(S(=O)(=O)N3CCCC3)ccc2Cl)CC(C)O1 (stereo not drawn),.,.,2051,.,.,.
C/C(=N\N=C(N)N)c1ccc(Cl)c(Cl)c1,.,.,.,.,.,.
N#CC1=C2SCN(c3ccccc3)CN2C(=O)CC1c1cccs1 (stereo not drawn),/,.,2021,/,.,.
O=C1c2ccccc2C(=O)N1Cc1ccc2c(c1)OCO2,/,.,.,/,.,.
O=C(CSc1nnnn1Cc1ccccc1)NCC(=O)c1ccccc1,/,.,.,/,.,23
Cn1cccc1-c1nc2ccc(NC(=O)c3ccccc3)cc2[nH]1,/,.,.,/,.,26.0
CCOC(=O)Cc1csc(NC(=O)CSc2nc(-c3ccccc3)c(C#N)c(=O)[nH]2)n1,.,.,.,.,.,.
O=C(CN1CCCC(O)C1)N1c2ccccc2Sc2ccc(C(F)(F)F)cc21 (stereo not drawn),/,.,.,/,.,.
CN1C(=O)C(CC(=O)NCC2CCCCC2)SC1=Nc1ccccc1 (stereo not drawn),.,.,.,.,.,.
CCOC(=O)c1c(NC(=S)Nc2ccc(OC)cc2)sc2c1CCC2,.,.,.,.,.,.
O=C(CCCCCn1c(=S)[nH]c2cc3c(cc2c1=O)OCO3)N1CCN(Cc2ccccc2)CC1,/,.,.,/,.,.
O=C(COC(=O)/C=C/c1ccc(Br)o1)NCCCN1CCCC1=O,.,.,.,.,.,.
CC1CCCCN1C(=O)Nc1cccc(C(F)(F)F)c1 (stereo not drawn),2319,.,.,.,.,.
Cc1ccc(C)c(S(=O)(=O)N2CCN(CC(=O)Nc3sccc3C#N)CC2)c1,.,.,.,2054,.,.
CC(C)CNS(=O)(=O)c1cc(C(=O)OCC(=O)c2ccc3c(c2)OCCO3)c(Cl)cc1Cl,.,.,.,2107,.,.
CCCNC(=O)C(CC)NS(=O)(=O)c1ccc(OC)cc1 (stereo not drawn),/,.,.,/,44,.
O=C(Nc1ccc(N2CCOCC2)cc1)Nc1ccc2nsnc2c1,2437,.,.,.,.,.
CCOC(=O)c1cnc2c(C)c(Cl)ccc2c1N1CCOCC1,/,.,.,/,40.1,.
CCOC(=O)CC(=O)CSc1nc(-c2ccccc2)cc(-c2ccccc2)c1C#N,.,.,2021,2399,.,.
COC(=O)Sc1nnc(-c2ccc(Br)cc2)o1,/,44.6,2802,/,62.9,54.3
O=C(CSc1nnnn1Cc1ccccc1)NCCc1ccccc1,.,.,.,.,.,.
CCOc1ccc(S(=O)(=O)c2c(C(=O)c3ccc(C)cc3)cnc3cc4c(cc23)OCCO4)cc1,2755,.,2406,2812,.,.
Oc1c(Cl)cc(Cl)cc1CNc1ccc(Br)cn1,/,.,.,/,.,.
SMILES,SRC1 TRFRET art,PPARg SRC-1 ag,TR-FRET SRC-2 ct,SRC3 TRFRET art,PPARg SRC3 recr,PPARg SRC2 recr
Cc1ccc(-c2nnc(NCc3nc4ccccc4[nH]3)c3ccccc23)cc1S(=O)(=O)N1CCCCC1,.,.,.,2547,.,.
Clc1ccc2nncn2n1,.,.,.,.,.,.
CCOc1ccccc1Nc1nnc(SCC(=O)Nc2nc(-c3ccc(OC)cc3)cs2)s1,.,.,2038,.,.,.
COc1cc(C#N)c(NC(=S)N2CCOCC2)cc1OC,.,.,2021,.,.,.
Cn1c2ccccc2c2cc(C(=O)OCC(=O)N3CC(=O)Nc4ccccc43)sc21,/,.,2536,/,.,.
COc1ccc([N+](=O)[O-])cc1NC(=S)NC(NC(=O)C(c1ccccc1)c1ccccc1)C(Cl)(Cl)Cl (stereo not drawn),/,.,2107,/,.,.
O=C(NCc1ccc2c(c1)OCO2)Nc1ccc2nsnc2c1,.,.,2378,.,.,66.8
CCN(CC)c1c(-c2ccccc2)c2cc(C)ccc2[nH]c1=O,.,.,.,.,.,.
CCCCc1n[nH]c(=S)n1Cc1ccc(C)cc1,.,.,.,.,.,.

# Source: PubChem BioAssay (The Scripps Research Institute Molecular Screening Center)
